# In PubChem BioAssay:
# Activity calls are given as the source filed them. Unless noted, how the calls were made is not given here.
# Legend:
# [1] = HepG2 liver cancer cell viability effects, profiling panel, resazurin fluorescence, 24 h, PK04 Diversity Set (AID 1172); details: higher = more signal
# [2] = basal S. cerevisiae growth modulation, no modifier, primary screen, OD600, strain BY4716, 24 h, basal condition (AID 1173); details: OD600, 24 h, higher = more signal, called active from +8 up or from −8 down
# [3] = MM1S myeloma cell viability, profiling panel, resazurin fluorescence, basal, 24 h, PK04 Diversity Set (AID 1174); details: higher = more signal, called active from +8 up or from −8 down;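 further: MM1S multiple myeloma cell line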
# [4] = target: Dihydroorotate dehydrogenase (quinone), mitochondrial (Plasmodium falciparum (isolate 3D7)) (UniProt Q08210); test: PfDHODH enzyme inhibitors, primary screen, biochemical, C-terminal His tag, absorbance 600 nm (AID 1175); details: DCIP absorbance 600 nm, higher = more signal, called active from +8 up or from −8 down;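 further: recombinant parasite enzyme with a five histidine tag at its C terminus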
# Dihydroorotate dehydrogenase (quinone), mitochondrial (Plasmodium falciparum (isolate 3D7)), sequence (Q08210 whole entry, looked up): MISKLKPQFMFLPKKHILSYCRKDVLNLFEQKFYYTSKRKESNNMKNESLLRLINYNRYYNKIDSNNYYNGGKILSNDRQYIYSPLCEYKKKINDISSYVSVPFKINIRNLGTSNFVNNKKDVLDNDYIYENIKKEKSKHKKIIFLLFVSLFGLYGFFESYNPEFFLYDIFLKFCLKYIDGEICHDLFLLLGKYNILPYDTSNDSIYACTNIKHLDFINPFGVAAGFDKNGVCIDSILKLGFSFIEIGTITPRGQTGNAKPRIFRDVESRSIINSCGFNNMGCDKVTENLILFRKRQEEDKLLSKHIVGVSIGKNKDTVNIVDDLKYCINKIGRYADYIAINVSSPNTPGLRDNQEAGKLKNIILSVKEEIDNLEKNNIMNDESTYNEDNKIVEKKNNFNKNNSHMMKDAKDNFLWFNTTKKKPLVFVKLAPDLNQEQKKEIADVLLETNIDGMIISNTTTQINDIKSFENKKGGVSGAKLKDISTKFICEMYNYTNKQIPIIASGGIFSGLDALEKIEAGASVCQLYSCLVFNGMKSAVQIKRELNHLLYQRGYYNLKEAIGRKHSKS
# [5] = P. aeruginosa biofilm formation inhibitors, primary screen, strain PAO1, LB-PBS medium, absorbance 600 nm (AID 1176); details: P. aeruginosa PAO1 growth/biofilm, A600, 12 h; higher = more signal
# [6] = S. cerevisiae RM11-1a growth modifiers, primary screen, strain RM11-1a, OD600, basal, 24 h (AID 1177); details: OD600, 24 h, higher = more signal, called active from +8 up or from −8 down;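 further: cultures grown under basal conditions with no added stressor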
# [7] = E. coli acrAB mutant growth effects, primary screen, E. coli filamentation inducers, strain DRC39, OD650, 24 h (AID 1178); details: higher = more signal, called active from +8 up or from −8 down;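 further: growth measured as culture turbidity by optical density at 650 nm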
# [8] = E. coli acrAB mutant growth effects, primary screen, E. coli filamentation inducers, strain DRC39, OD650, 48 h (AID 1179);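 further: screen aims at cell division blockers that make cells filament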; details: E. coli DRC39 delta-acrAB growth, higher = more signal, called active from +8 up or from −8 down
# [9] = RPMI8226 myeloma cell viability, profiling panel, resazurin fluorescence, basal, 24 h, PK04 Diversity Set (AID 1180); details: higher = more signal;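 further: RPMI8826 multiple myeloma cell line at 5000 cells per well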
# [10] = target: E3 ubiquitin-protein ligase XIAP (Homo sapiens) (UniProt P98170); test: XIAP binders, primary screen, biophysical, small-molecule microarray, fluorescence 635 nm (AID 1181); details: small-molecule microarray binding, higher = more signal;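 further: score merges 667 nm emission and signal to noise over triplicate slides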
# E3 ubiquitin-protein ligase XIAP (Homo sapiens), sequence (P98170 whole entry, looked up): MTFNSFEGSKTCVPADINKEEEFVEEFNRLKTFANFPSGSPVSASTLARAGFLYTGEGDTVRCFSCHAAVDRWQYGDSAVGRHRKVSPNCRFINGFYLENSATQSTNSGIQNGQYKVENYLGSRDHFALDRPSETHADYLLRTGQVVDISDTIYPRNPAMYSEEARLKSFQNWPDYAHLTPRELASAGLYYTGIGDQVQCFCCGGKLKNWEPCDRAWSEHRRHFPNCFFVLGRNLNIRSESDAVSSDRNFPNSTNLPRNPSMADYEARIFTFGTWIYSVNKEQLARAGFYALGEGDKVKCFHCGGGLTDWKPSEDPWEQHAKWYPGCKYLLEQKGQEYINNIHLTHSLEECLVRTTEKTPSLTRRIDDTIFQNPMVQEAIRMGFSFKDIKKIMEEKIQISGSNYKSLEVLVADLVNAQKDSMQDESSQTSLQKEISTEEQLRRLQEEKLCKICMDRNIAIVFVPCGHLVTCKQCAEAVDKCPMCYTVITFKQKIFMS
# [11] = tested on: XIP peptide (Xip251-270) binding; test: small-molecule binders of XIP peptide, primary screen, biochemical, small-molecule microarray, fluorescence 635/667 nm, 0.1 µg/mL protein (AID 1182); details: fluorescent protein binding, 635 nm, higher = more signal, called active from +8 up or from −8 down
# [12] = tested on: XIP peptide (Xip251-270); test: small-molecule binders of XIP peptide, primary screen, biochemical, small-molecule microarray, fluorescence 635/667 nm, 0.5 µg/mL protein (AID 1183); details: small-molecule microarray binding, fluorescence 635 nm; higher = more signal
# [13] = Plasmodium falciparum growth inhibition, primary screen, strain 3D7, DAPI fluorescence, 100 nL (AID 1184);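 further: parasites grown inside human red blood cells in medium with human serum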; details: P. falciparum 3D7 growth, 3 d, higher = more signal
# [14] = target: Homeobox protein Hox-A13 (Mus musculus) (UniProt Q62424); test: inhibitors of HoxA13-DNA binding, primary screen, biochemical, fluorescence polarization, labeled oligonucleotide (AID 1185); details: 15 min, higher = more signal, called active from +8 up or from −8 down
# Homeobox protein Hox-A13 (Mus musculus), sequence (Q62424 whole entry, looked up): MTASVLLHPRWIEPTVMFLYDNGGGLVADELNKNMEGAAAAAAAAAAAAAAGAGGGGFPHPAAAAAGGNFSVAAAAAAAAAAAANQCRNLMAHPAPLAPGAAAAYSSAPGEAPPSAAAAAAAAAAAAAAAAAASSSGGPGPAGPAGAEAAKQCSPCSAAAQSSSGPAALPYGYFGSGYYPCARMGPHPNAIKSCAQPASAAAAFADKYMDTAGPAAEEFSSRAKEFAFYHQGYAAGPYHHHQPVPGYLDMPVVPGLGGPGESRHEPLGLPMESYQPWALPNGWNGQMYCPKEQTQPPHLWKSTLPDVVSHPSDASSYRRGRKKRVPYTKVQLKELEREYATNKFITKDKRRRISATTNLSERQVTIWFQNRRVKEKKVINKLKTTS
# [15] = inhibitors of hydroxyurea-induced Chk1 phosphorylation, primary screen, imaging, HeLa, phospho-Chk1 antibody, percent positive cells (AID 1186); details: hydroxyurea-induced phospho-Chk1 immunofluorescence imaging, higher = more signal
# [16] = inhibitors of hydroxyurea-induced Chk1 phosphorylation, primary screen, imaging, HeLa, phospho-Chk1 nuclear intensity (AID 1187); details: hydroxyurea-induced phospho-Chk1 immunofluorescence imaging, higher = more signal
Compound,z-score [1],z-score [2],z-score [3],composite z-score [4],z-score [5],z-score [6],z-score [7],z-score [8],z-score [9],composite z-score [10],composite z-score [11],composite z-score [12],z-score [13],z-score [14],z-score [15],z-score [16]
O=C1O[C@H](c2ccccc2)[C@H](c2ccccc2)N2[C@H]1[C@@H](C(=O)N1CCN(c3ncccn3)CC1)[C@]1(C(=O)Nc3ccccc31)[C@H]2c1ccc(OCCO)cc1,1.42,1.4 (inactive),0.792 (inactive),1.12 (inactive),1.55 (inactive),1.81 (inactive),0.774 (inactive),0.0049 (inactive),0.368,0.109,-0.161 (inactive),0.219,-2.39,2.46 (inactive),-0.54 (inactive),-1.1 (inactive)
C=CCOC(=O)[C@@H]1[C@H]2C(=O)O[C@H](c3ccccc3)[C@H](c3ccccc3)N2[C@H](c2ccc(OCCOC(=O)[C@@H]3C[C@@H]4C(=O)N[C@@H](Cc5ccccc5)C(=O)N4[C@@H]3c3cccc(OCCO)c3)cc2)[C@@]12C(=O)Nc1ccc(I)cc12,0.134,1.94 (inactive),0.375 (inactive),-0.0168 (inactive),2.17 (inactive),2.94 (inactive),0.421 (inactive),-0.463 (inactive),0.318,0.434,0.299 (inactive),0.738,-1.69,-0.282 (inactive),0.0948 (inactive),0.608 (inactive)
O=C1C2C=CC(C(O)c3cccs3)N(Nc3ccccc3F)C2C(=O)N1c1ccccc1 (centres undefined),1.21,-1.3 (inactive),0.982 (inactive),0.609 (inactive),0.574 (inactive),-0.24 (inactive),-0.0052 (inactive),1.05 (inactive),0.562,0.33,-0.238 (inactive),0.111,0.669,-4.17 (inactive),-0.143 (inactive),-0.299 (inactive)
CC(C)N1C(=O)C[C@@](C(=O)NCc2ccccc2)(c2ccc([N+](=O)[O-])cc2)[C@H]1c1ccc(CO)cc1,0.222,-0.228 (inactive),0.0372 (inactive),0.41 (inactive),-0.0528 (inactive),0.131 (inactive),0.531 (inactive),1.23 (inactive),1.26,-0.0543,0.168 (inactive),0.524,-0.688,-1.27 (inactive),-0.293 (inactive),-0.128 (inactive)
COCCOC(=O)N1C(=O)[C@@]2(c3cc(C#CCNC(N)=O)ccc31)[C@H](C(=O)N1CCc3cc(OC)c(OC)cc3C1)[C@H]1C(=O)O[C@H](c3ccccc3)[C@H](c3ccccc3)N1[C@@H]2c1ccc(OCCO)cc1,0.631,2.28 (inactive),0.761 (inactive),-0.232 (inactive),1.92 (inactive),2.97 (inactive),0.987 (inactive),0.781 (inactive),0.856,0.122,0.034 (inactive),0.616,-1.3,1.53 (inactive),-0.184 (inactive),-0.0927 (inactive)
COCCOC(=O)N1C(=O)[C@@]2(c3cc(C#CCCO)ccc31)[C@H](c1ccc(O)cc1)N1[C@H](c3ccccc3)[C@H](c3ccccc3)OC(=O)[C@H]1[C@@H]2C(N)=O,-0.231,0.0254 (inactive),-0.644 (inactive),-0.294 (inactive),0.911 (inactive),0.565 (inactive),0.145 (inactive),0.138 (inactive),-1.08,-0.0272,0.599 (inactive),0.77,-0.662,-5.33 (inactive),-0.296 (inactive),-0.841 (inactive)
COc1c(C)cc(-c2cc3c(c(-c4ccc(Oc5ccccc5)cc4)n2)[Si](C(C)C)(C(C)C)OC3)cc1C,-0.566,2.09 (inactive),-0.391 (inactive),0.567 (inactive),1.18 (inactive),1.19 (inactive),-0.227 (inactive),-0.707 (inactive),-0.155,-0.187,-0.631 (inactive),-0.466,-0.898,-0.746 (inactive),0.621 (inactive),0.37 (inactive)
CC(C)N1C(=O)c2ccccc2[C@@H](C(=O)NCCCN(C)C)[C@@H]1c1ccc(CO)cc1,-0.456,-0.725 (inactive),-0.0365 (inactive),0.465 (inactive),-0.273 (inactive),0.625 (inactive),-0.315 (inactive),-0.621 (inactive),0.764,0.013,-0.361 (inactive),-0.428,-1.26,-2.54 (inactive),-0.0028 (inactive),-0.321 (inactive)
O=C1C2C=CC(C(O)c3ccc(F)cc3)N(Nc3ccccc3)C2C(=O)N1c1ccccc1 (centres undefined),-1.24,-3.05 (inactive),-1.33 (inactive),0.485 (inactive),0.888 (inactive),0.723 (inactive),-0.811 (inactive),0.128 (inactive),-0.535,-0.229,0.669 (inactive),-0.168,0.191,-4.12 (inactive),-0.125 (inactive),-0.391 (inactive)
